Measurements published in the supplement of paper PMC8007513.
Counter-ions that a name gives are not always drawn. ± gives the standard error. Screen size: about 1,300 compounds; about 75 (6%) showed an effect of 50% or more. For the sample, strong results were picked, then their nearest neighbours and some compounds at random.

Tested on: Trichoderma virens ATCC 9645
Test: growth yield (OD600) relative to untreated control; higher = less growth inhibition
Conditions: compound concentration: 100 uM
Summary of the method: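 Growth appears as means of duplicate screens, relative to the control containing neither agent. To obtain it, OD600 was read on a BioTek EL800 at 40 h and 72 h. The cultures were 100 μl aliquots in 96-well plates at 30 °C, holding Trichoderma virens ATCC 9645 spores at 15,000 spores ml^−1 in potato dextrose broth, library compounds at 100 μM final, and, in some wells, a biocide at 200 ng ml^−1.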

SMILES | growth yield (40 h) [%] | growth yield (72 h) [%]
CC(C)NC[C@H](O)COc1ccc(CC(N)=O)cc1 [(S)-(-)-Atenolol] | 100 ± 1.6 | 101 ± 1.5
C#CCN(C)Cc1ccccc1 [Pargyline hydrochloride] | 105 ± 2.1 | 107 ± 2.9
CC(C)CC(=O)N[C@H](C(=O)N[C@H](C(=O)N[C@@H](CC(C)C)[C@@H](O)CC(=O)N[C@@H](C)C(=O)N[C@@H](CC(C)C)[C@@H](O)CC(=O)O)C(C)C)C(C)C [Pepstatin A] | 106 ± 5.4 | 102 ± 7.8
CO[C@@H]1[C@@H](OC(N)=O)[C@@H](O)[C@H](Oc2ccc3c(O)c(NC(=O)c4ccc(O)c(CC=C(C)C)c4)c(=O)oc3c2C)OC1(C)C [Novobiocin sodium salt] | 92 ± 1.8 | 115 ± 4.7
c1ccc2[nH]c(-c3cscn3)nc2c1 [Tiabendazole] | 1.43 ± 1.4 | 1.26 ± 1.3
COCCOC(=O)C1=C(C)NC(C)=C(C(=O)OC(C)C)C1c1cccc([N+](=O)[O-])c1 (stereo not drawn) [Nimodipine] | 95.3 ± 7.3 | 97.7 ± 9
CCN(CC)C(=S)SSC(=S)N(CC)CC [Disulfiram] | 27.2 ± 17 | 67.8 ± 12
C[C@@H]1C[C@H]2[C@@H]3C[C@H](F)C4=CC(=O)C=C[C@]4(C)[C@@]3(Cl)[C@@H](O)C[C@]2(C)[C@H]1C(=O)COC(=O)C(C)(C)C [Clocortolone pivalate] | 107 ± 4 | 100 ± 5.7
CC(=O)N1CCN(c2ccc(OCC3COC(Cn4ccnc4)(c4ccc(Cl)cc4Cl)O3)cc2)CC1 (stereo not drawn) [Ketoconazole] | 2.22 ± 1.3 | 1.68 ± 0.84
NCc1ccc(S(N)(=O)=O)cc1 [Mafenide hydrochloride] | 107 ± 2.5 | 111 ± 4.2
NS(=O)(=O)c1cc2c(cc1C(F)(F)F)NC(Cc1ccccc1)NS2(=O)=O (stereo not drawn) [Bendroflumethiazide] | 106 ± 3.3 | 102 ± 3.4
N[C@H]1CONC1=O [(S)-(-)-Cycloserine] | 104 ± 3.3 | 96.8 ± 3
CC(C(=O)O)c1ccc2c(c1)[nH]c1ccc(Cl)cc12 (stereo not drawn) [Carprofen] | 40.7 ± 15 | 88.9 ± 8
Clc1ccc2c(c1)CCc1cccnc1C2=C1CCNCC1 [Desloratadine] | 106 ± 6.8 | 105 ± 4.8
O=C1CN(/N=C/c2ccc(-c3ccc([N+](=O)[O-])cc3)o2)C(=O)N1 [Dantrolene sodium salt] | 93.4 ± 2.2 | 99.7 ± 1.4
CC(C)n1c(/C=C/C(O)CC(O)CC(=O)O)c(-c2ccc(F)cc2)c2ccccc21 (stereo not drawn) [Fluvastatin sodium salt] | 1.91 ± 1.3 | 1.78 ± 0.94
Cc1cc(/C=C/c2ccc3cc(N(C)C)ccc3[n+]2C)c(C)n1-c1ccccc1 [Pyrvinium pamoate] | 124 ± 20 | 114 ± 12
CCC(=O)[C@@]1(C)[C@H](C)C[C@H]2[C@@H]3CCC4=CC(=O)C=C[C@]4(C)[C@H]3[C@@H](O)C[C@@]21C [Rimexolone] | 112 ± 14 | 106 ± 8.3
CCCCOc1cc(C(=O)NCCN(CC)CC)c2ccccc2n1 [Dibucaine] | 101.02 ± 1e-14 | 98.37 ± 0.21
Cc1ncc(CO)c(CO)c1O [Pyridoxine hydrochloride] | 101.5 ± 0.16 | 103.3 ± 0.52
Clc1ccc(COC(Cn2ccnc2)c2ccc(Cl)cc2Cl)cc1 (stereo not drawn) [Econazole nitrate] | 2.22 ± 0.64 | 1.78 ± 0.52
C[C@@H]1CCC[C@H](C)N1NC(=O)c1ccc(Cl)c(S(N)(=O)=O)c1 [Clopamide] | 99.6 ± 1.8 | 103 ± 3
CC(=O)N[C@@H](CC(C)C)C(=O)O [N-Acetyl-L-leucine] | 103 ± 3 | 103 ± 2.7

SMILES | growth yield (40 h) [%] | growth yield (72 h) [%]
CC(=O)Nc1c(I)c(C(=O)N[C@H]2C(O)O[C@H](CO)[C@@H](O)[C@@H]2O)c(I)c(N(C)C(C)=O)c1I (stereo partly drawn) [Metrizamide] | 102 ± 13 | 105 ± 12
CN(Cc1cc(Br)cc(Br)c1N)C1CCCCC1 [Bromhexine hydrochloride] | 99 ± 1.1 | 98.2 ± 1.9
O=c1[nH]c(=O)n([C@H]2C[C@H](O)[C@@H](CO)O2)cc1I [Idoxuridine] | 102 ± 3.8 | 99.4 ± 3.1
CN[C@@H]1[C@H](O[C@H]2[C@H](O[C@H]3[C@H](O)[C@@H](O)[C@H](N=C(N)N)[C@@H](O)[C@@H]3N=C(N)N)O[C@@H](C)[C@]2(O)C=O)O[C@@H](CO)[C@H](O)[C@H]1O [Streptomycin sulfate] | 103 ± 1.3 | 104.35 ± 0.1
CN(C)CCOC1=Cc2ccccc2Sc2ccc(Cl)cc21 [Zotepine] | 89.7 ± 14 | 114 ± 11
Nc1ccccc1S(N)(=O)=O [2-Aminobenzenesulfonamide] | 93.7 ± 1.6 | 94.39 ± 0.63
Oc1c(Cl)cc(Cl)c(Cl)c1Cc1c(O)c(Cl)cc(Cl)c1Cl [Hexachlorophene] | 25.3 ± 2.1 | 98.9 ± 5.8
Nc1ncnc2c1ncn2C1OC(COP(=O)(O)O)C(O)C1O (stereo not drawn) [Adenosine 5'-monophosphate monohydrate] | 106 ± 1.3 | 107 ± 3.6
CC(C)NC(=N)NC(=N)Nc1ccc(Cl)cc1 [Proguanil hydrochloride] | 110 ± 13 | 109 ± 9
CCN1CCCC(OC(=O)C(c2ccccc2)c2ccccc2)C1 (stereo not drawn) [Piperidolate hydrochloride] | 106 ± 0.79 | 105 ± 1.8
CC(=O)NCCCS(=O)(=O)O [Acamprosate calcium] | 98.32 ± 0.48 | 95.9 ± 1.7
COc1ccc(-c2ccc3cc(C(=O)O)ccc3c2)cc1C12CC3CC(CC(C3)C1)C2 [Adapalene] | 107 ± 1.9 | 106.6 ± 0.84
CC(C)(C)CC(C)(C)c1ccc(OCCOCC[N+](C)(C)Cc2ccccc2)cc1 [Benzethonium chloride] | 1.75 ± 0.16 | 1.78 ± 0.1
CCCCc1ccc2[nH]c(NC(=O)OC)nc2c1 [Parbendazole] | 53.4 ± 1.9 | 95.9 ± 10
O=C(O)/C=C/c1ccc(Cn2ccnc2)cc1 [Ozagrel hydrochloride] | 110 ± 9.5 | 106 ± 5.1
CCOC(=O)N1CCC(=C2c3ccc(Cl)cc3CCc3cccnc32)CC1 [Loratadine] | 19.2 ± 12 | 73.6
CN(C)CCCN1c2ccccc2Sc2ccccc21 [Promazine hydrochloride] | 91.33 ± 0.16 | 95.6
CN(C)CCCSC(=N)N [Dimaprit dihydrochloride] | 102 ± 3.3 | 99.5 ± 3.2
CN(C)CCOC(c1ccc(Cl)cc1)c1ccccn1 (stereo not drawn) [Carbinoxamine maleate salt] | 97.7 ± 4.3 | 97.8 ± 2.6
CC(=C(CCO)SSCC1CCCO1)N(C=O)Cc1cnc(C)nc1N (stereo in doubt) [Fursultiamine Hydrochloride] | 104 ± 5.2 | 101 ± 3.1
CN(C/C=C/c1ccccc1)Cc1cccc2ccccc12 [Naftifine hydrochloride] | 15.6 ± 1.6 | 55.5 ± 4.3
CC1=C(C(=O)O)N2C(=O)[C@@H](NC(=O)[C@H](N)c3ccc(O)cc3)[C@H]2SC1 [Cefadroxil] | 104 ± 8.9 | 106 ± 9.1
CNC(C)CCC=C(C)C (stereo not drawn) [Isometheptene mucate] | 99.1 ± 3.8 | 96.2 ± 4.3

SMILES | growth yield (40 h) [%] | growth yield (72 h) [%]
C=C1C[C@H]2[C@@H]3C=C(C)C4=CC(=O)CC[C@]4(C)[C@H]3CC[C@]2(C)[C@@]1(OC(C)=O)C(C)=O [Melengestrol acetate] | 96.6 ± 1.6 | 94.5 ± 2.4
CN(C)CCCO[C@@H]1[C@H]2OC(C)(C)O[C@H]2O[C@@H]1[C@H](O)CO [Amiprilose hydrochloride] | 100.5 ± 0.79 | 101.6 ± 0.73
CCOC(=O)O[C@]1(C(=O)COC(=O)CC)CC[C@H]2[C@@H]3CCC4=CC(=O)C=C[C@]4(C)[C@H]3[C@@H](O)C[C@@]21C [Prednicarbate] | 118 ± 3 | 114 ± 2.8
CCCCOc1ccc(CC(=O)NO)cc1 [Bufexamac] | 94.2 ± 1.1 | 88.1 ± 2.9
COc1ccc2cc([C@@H](C)C(=O)O)ccc2c1 [(R) -Naproxen sodium salt] | 84.5 ± 7 | 87.2 ± 6.4
CCCN(CCC)CCc1cccc2c1CC(=O)N2 [Ropinirole hydrochloride] | 99.43 ± 0.64 | 103 ± 1.1
Cc1ncc([N+](=O)[O-])n1CC(O)CCl (stereo not drawn) [Ornidazole] | 99.8 ± 2.9 | 103 ± 2.3
COc1c2occc2c(OC)c2c(=O)cc(C)oc12 [Khellin] | 97.7 ± 1.8 | 95.1 ± 5.1
O=C(O)[C@H]1/C(=C/CO)O[C@@H]2CC(=O)N21 [Clavulanate potassium salt] | 95.5 ± 2.4 | 87.9 ± 3.4
N[C@@H](Cc1cc(I)c(Oc2ccc(O)c(I)c2)c(I)c1)C(=O)O [Liothyronine] | 91.3 ± 3.3 | 97.3 ± 1.1
Nc1nc(NC2CC2)c2ncn([C@H]3C=C[C@@H](CO)C3)c2n1 [Abacavir Sulfate] | 97.2 ± 2.5 | 98.48 ± 0.1
COc1ccc2[nH]cc(CCNC(C)=O)c2c1 [Melatonin] | 101 | 97.3
COc1ccc(-c2cc(=S)ss2)cc1 [Anethole-trithione] | 76.4 ± 9.1 | 77.5 ± 7.2
COc1cc(C)nc(-n2nc(C)cc2OC)n1 [Epirizole] | 111 ± 3.8 | 109 ± 3.8
COc1ccccc1O [Guaiacol] | 103.9 ± 0.95 | 102.7 ± 0.32
O=c1[nH]c(=O)n([C@H]2C[C@H](O)[C@@H](CO)O2)cc1F [Floxuridine] | 11.1 ± 3.8 | 46.3 ± 9.3
O=c1[nH]c(=O)n([C@H]2C[C@H](O)[C@@H](CO)O2)cc1C(F)(F)F [Trifluridine] | 109.9 ± 0.95 | 106 ± 1.1
CC(=O)CC(c1ccccc1)c1c(O)c2ccccc2oc1=O (stereo not drawn) [Warfarin] | 90.9 ± 3.5 | 89.1 ± 4
CN1CCN(CCCN2c3ccccc3Sc3ccc(Cl)cc32)CC1 [Prochlorperazine dimaleate] | 31 ± 8.7 | 108 ± 2.4
O=C(O)CCC(=O)Nc1ccc(S(=O)(=O)Nc2nccs2)cc1 [Succinylsulfathiazole] | 94.7 ± 3.5 | 93.9 ± 2.6
Clc1ccc(CSC(Cn2ccnc2)c2ccc(Cl)cc2Cl)cc1 (stereo not drawn) [Sulconazole nitrate] | 2.22 ± 0.64 | 1.78 ± 0.52
CN1CCC(=C2c3ccccc3Sc3ccccc32)CC1 [Pimethixene maleate] | 85.77 ± 0.64 | 95.2 ± 1.9
C=C(NC(=O)C(=C)NC(=O)c1csc(C2=N[C@@H]3c4csc(n4)[C@H]4NC(=O)c5csc(n5)[C@H]([C@](C)(O)[C@@H](C)O)NC(=O)[C@H]5CSC(=N5)/C(=C/C)NC(=O)[C@H]([C@@H](C)O)NC(=O)c5csc(n5)[C@]3(CC2)NC(=O)[C@H](C)NC(=O)C(=C)NC(=O)[C@H](C)NC(=O)[C@H]([C@@H](C)CC)N[C@@H]2C=Cc3c([C@H](C)O)cc(nc3[C@H]2O)C(=O)O[C@@H]4C)n1)C(N)=O [Thiostrepton] | 96.6 ± 2.9 | 99 ± 2.1
